Reference: PubChem BioAssay AID743446 (Broad Institute, 2014)
Entries with a potency or affinity are not part of this list. A number with no mark means an inactive call. The rule behind the calls is not given here.

Experiment: viability loss in HEK293 cells – cell-based, plate reader, cherry-picked samples, cytotoxicity control, dose response (AID 743446)
Conditions: stronger effect = lower value; at 26 µM unless noted

Row | Structure (SMILES) | max activity
1 | O=C(Nc1cccnc1)c1cc(-c2ccc3c(c2)OCO3)on1 | 26.9% [at 12 µM]
2 | C[C@H](CO)N1C[C@H](C)[C@@H](CN(C)S(=O)(=O)c2cccs2)Oc2c(cccc2N(C)C)C1=O | 11.4% [at 6 µM]
3 | Brc1ccc(-c2nc(-c3ccccn3)no2)o1 | -10%
4 | O=C(Nc1ccc(Cl)cc1)Nc1ccccc1C(=O)O | 16.5% [at 0.1 µM]
5 | O=C(COC(=O)c1ccccc1C(=O)c1ccc(Cl)c([N+](=O)[O-])c1)NC1CC1 | 8.38% [at 6 µM]
6 | CCCCN(Cc1ccccc1)S(=O)(=O)c1cc2c(cc1Br)CC(C)N2C(C)=O (stereo not drawn) | 18.2% [at 0.38 µM]
7 | COc1ccc(C(=O)Nc2ccc3ccccc3n2)c(OC)c1OC | -6.81% [at 0.1 µM]
8 | C[C@H](CO)N1C[C@H](C)[C@H](CN(C)C(=O)Nc2cccc3ccccc23)OCCCC[C@H](C)Oc2ccc(NC(=O)c3ccccc3)cc2C1=O | 31.2% [at 12 µM]
9 | CC(=O)c1ccc(NC(=O)c2noc3c2CCC3)cc1 | 12.6% [at 0.1 µM]
10 | O=C(O)c1ccc(N/N=C/c2c[nH]c3ccccc23)cc1 | 10.4% [at 3 µM]
11 | O=C(Nc1cccc(C(=O)O)c1)Nc1ccc2c(c1)OCO2 | -18.7% [at 0.195 µM]
12 | Cc1ccccc1OCC(=O)Nc1cccc(C(=O)O)c1 | 6.54%
13 | Cc1ccc2nc(-c3ccc(NC(=O)COC(=O)c4ccco4)cc3)sc2c1 | -11.7% [at 1.6 µM]
